Experimental data reported in ChEMBL document CHEMBL2218924, “A broad activity screen in support of a chemogenomic map for kinase signalling research and drug discovery” (Biochem J, 2013).

Legend:
[1] = target: Tyrosine-protein kinase SYK (Homo sapiens) (UniProt P43405); settings: at 10 µM
[2] = target: T1, Mitogen-activated protein kinase kinase kinase 7 (Homo sapiens) (UniProt O43318); settings: at 1 µM
T1 sequence (whole entry): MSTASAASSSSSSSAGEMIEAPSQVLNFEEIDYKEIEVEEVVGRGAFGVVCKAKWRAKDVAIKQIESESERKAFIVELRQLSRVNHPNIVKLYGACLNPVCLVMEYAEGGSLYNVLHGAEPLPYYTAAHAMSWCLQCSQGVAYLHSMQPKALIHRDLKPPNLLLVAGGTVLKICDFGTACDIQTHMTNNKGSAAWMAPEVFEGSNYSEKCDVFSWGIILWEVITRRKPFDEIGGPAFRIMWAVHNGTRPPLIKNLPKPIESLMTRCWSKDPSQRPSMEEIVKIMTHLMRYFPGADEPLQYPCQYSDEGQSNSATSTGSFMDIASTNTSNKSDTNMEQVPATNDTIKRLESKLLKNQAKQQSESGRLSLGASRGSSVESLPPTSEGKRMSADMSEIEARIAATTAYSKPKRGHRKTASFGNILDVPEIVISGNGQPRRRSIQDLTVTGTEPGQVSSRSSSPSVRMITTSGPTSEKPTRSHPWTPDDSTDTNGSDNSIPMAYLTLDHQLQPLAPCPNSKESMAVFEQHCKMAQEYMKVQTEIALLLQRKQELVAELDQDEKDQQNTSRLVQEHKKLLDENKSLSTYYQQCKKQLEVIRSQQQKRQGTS

[3] = target: T1, Mitogen-activated protein kinase kinase kinase 7 (Homo sapiens); settings: at 10 µM
[4] = target: T2, Serine/threonine-protein kinase TAO1 (Homo sapiens) (UniProt Q7L7X3); settings: at 1 µM
T2 sequence (whole entry): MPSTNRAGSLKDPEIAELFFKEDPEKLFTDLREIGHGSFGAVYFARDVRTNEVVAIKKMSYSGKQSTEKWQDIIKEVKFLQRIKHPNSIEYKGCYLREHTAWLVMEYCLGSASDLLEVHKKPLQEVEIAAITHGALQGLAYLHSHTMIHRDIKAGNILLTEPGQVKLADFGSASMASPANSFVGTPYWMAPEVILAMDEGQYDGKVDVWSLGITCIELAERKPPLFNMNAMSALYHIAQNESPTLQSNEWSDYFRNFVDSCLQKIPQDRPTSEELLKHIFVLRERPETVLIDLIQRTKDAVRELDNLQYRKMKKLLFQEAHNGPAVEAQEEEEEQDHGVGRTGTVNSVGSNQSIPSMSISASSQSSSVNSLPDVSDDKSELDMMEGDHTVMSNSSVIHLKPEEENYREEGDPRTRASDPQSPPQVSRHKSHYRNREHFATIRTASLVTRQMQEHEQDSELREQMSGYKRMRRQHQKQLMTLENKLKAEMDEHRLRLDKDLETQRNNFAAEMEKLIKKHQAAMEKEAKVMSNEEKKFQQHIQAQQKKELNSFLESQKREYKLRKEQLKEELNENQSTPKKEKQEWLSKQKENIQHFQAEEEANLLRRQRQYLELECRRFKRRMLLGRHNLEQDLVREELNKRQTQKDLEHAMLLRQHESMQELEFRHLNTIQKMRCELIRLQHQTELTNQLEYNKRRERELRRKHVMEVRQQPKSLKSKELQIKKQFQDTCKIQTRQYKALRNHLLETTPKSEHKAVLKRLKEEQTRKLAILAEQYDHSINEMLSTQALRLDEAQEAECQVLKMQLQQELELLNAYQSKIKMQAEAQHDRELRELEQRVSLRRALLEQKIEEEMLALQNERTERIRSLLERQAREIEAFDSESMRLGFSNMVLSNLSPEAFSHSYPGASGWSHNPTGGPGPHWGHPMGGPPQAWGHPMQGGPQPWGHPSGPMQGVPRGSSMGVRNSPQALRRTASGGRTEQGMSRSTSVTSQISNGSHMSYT

[5] = target: T2, Serine/threonine-protein kinase TAO1 (Homo sapiens); settings: at 10 µM
[6] = target: T3, Serine/threonine-protein kinase TAO2 (Homo sapiens) (UniProt Q9UL54); settings: at 1 µM
T3 sequence (whole entry): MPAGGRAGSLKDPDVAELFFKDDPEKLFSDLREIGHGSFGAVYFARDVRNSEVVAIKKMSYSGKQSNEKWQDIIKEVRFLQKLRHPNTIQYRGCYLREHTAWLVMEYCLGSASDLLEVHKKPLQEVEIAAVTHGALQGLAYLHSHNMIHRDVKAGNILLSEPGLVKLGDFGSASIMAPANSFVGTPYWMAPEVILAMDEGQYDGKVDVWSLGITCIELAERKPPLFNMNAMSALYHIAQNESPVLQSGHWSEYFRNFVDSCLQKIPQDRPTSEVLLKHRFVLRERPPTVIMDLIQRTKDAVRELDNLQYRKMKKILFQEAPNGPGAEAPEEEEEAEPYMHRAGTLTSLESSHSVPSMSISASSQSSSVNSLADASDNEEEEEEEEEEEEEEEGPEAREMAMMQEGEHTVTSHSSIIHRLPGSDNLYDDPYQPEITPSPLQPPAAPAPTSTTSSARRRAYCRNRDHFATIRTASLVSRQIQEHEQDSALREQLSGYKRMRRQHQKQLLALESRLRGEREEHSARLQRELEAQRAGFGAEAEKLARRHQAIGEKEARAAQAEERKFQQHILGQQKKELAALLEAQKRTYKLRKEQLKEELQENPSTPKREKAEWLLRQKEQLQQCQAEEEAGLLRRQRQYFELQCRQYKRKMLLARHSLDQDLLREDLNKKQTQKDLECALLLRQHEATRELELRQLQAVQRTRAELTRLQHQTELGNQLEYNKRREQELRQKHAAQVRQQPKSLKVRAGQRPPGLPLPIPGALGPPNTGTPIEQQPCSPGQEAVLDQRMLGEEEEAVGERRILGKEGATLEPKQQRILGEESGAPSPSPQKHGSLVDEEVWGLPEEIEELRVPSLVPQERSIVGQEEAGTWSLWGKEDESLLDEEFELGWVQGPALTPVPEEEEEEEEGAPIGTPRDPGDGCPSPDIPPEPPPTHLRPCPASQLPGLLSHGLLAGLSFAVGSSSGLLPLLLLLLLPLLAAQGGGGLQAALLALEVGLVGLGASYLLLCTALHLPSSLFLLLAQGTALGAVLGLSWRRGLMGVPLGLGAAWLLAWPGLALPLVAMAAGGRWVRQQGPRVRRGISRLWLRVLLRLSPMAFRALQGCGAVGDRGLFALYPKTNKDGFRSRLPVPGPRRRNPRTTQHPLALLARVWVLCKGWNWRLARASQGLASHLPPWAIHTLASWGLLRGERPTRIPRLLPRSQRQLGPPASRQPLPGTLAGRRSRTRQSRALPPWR

[7] = target: T3, Serine/threonine-protein kinase TAO2 (Homo sapiens); settings: at 10 µM
[8] = target: T4, Serine/threonine-protein kinase TAO3 (Homo sapiens) (UniProt Q9H2K8); settings: at 1 µM
T4 sequence (whole entry): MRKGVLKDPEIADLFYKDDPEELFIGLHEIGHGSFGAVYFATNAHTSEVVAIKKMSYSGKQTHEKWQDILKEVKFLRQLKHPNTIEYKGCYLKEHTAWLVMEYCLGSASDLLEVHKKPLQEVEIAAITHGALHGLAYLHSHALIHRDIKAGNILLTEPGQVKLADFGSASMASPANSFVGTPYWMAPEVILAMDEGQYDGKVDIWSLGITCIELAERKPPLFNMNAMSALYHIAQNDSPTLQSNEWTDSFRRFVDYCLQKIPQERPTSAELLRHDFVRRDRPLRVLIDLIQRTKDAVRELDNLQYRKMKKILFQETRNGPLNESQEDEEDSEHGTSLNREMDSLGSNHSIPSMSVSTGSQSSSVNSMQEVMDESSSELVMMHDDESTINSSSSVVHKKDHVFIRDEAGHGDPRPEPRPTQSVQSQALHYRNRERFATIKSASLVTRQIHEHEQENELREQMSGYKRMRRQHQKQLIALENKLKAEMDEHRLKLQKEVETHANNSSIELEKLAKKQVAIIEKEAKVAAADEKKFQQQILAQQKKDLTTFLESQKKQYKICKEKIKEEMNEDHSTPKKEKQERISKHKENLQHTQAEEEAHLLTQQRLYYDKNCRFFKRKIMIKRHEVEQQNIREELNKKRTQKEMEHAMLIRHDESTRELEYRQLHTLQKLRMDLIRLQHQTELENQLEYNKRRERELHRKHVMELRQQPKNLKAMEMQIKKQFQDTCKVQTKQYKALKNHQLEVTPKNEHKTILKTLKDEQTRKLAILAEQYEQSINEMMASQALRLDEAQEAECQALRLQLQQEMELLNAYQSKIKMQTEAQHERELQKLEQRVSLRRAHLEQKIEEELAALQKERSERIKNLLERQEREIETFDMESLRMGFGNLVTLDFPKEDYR

[9] = target: T4, Serine/threonine-protein kinase TAO3 (Homo sapiens); settings: at 10 µM
[10] = target: T5, Serine/threonine-protein kinase TBK1 (Homo sapiens) (UniProt Q9UHD2); settings: at 1 µM
T5 sequence (whole entry): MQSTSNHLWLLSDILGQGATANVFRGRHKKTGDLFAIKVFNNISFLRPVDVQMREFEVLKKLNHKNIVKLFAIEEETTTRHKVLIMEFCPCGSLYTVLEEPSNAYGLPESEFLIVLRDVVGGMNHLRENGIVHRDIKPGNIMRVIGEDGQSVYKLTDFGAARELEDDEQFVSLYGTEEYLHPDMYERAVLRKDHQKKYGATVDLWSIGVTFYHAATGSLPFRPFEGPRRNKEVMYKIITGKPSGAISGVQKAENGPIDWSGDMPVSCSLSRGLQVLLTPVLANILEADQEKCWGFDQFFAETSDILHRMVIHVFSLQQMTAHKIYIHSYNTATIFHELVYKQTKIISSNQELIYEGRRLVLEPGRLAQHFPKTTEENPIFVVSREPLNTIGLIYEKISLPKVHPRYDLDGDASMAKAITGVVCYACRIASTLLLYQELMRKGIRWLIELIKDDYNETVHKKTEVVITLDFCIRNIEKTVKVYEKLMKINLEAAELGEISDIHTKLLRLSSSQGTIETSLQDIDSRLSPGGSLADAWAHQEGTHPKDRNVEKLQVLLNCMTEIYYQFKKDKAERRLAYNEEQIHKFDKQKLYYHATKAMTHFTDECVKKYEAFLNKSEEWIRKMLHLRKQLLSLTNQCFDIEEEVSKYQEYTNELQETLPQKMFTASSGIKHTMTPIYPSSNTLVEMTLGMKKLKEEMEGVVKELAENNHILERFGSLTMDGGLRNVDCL

Compound `COc1cc2ncnc(Nc3ccc(Oc4ccccc4)cc3)c2cc1OC` has a residual activity [1] of 111%, a residual activity [2] of 96% and a residual activity [3] of 95%. It also gave a residual activity [4] of 106%, a residual activity [5] of 92% and a residual activity [6] of 110%. The residual activity [7] was 106%, the residual activity [8] was 103% and the residual activity [9] was 91%. For the same compound, the residual activity [10] was 72%.
